S2 tox = reduces viability in counter-screen for ATXN expression inhibitors; 400,000 tested, 0.49% active; S2 cells (HEK-293 line with an ATXN2-luciferase reporter) viability, CellTiter-Fluor protease fluorescence, 24 h; Potency, µM (titrated, usually from 56.7 µM), most hits filed as cytotoxic; further: potency means the concentration at half of the fitted maximal effect; nearly all actives have a fitted effect of over 40% in size
USP1 inh = USP1/UAF1 (human) deubiquitinase inhibition. O94782. Potency, µM (series often up to 57.1 µM), for the others: at the top dose activity change, negative = inhibition, hits mostly inhibitors. recombinant USP1/UAF1, Ub-Rhodamine cleavage fluorescence. 390,000 tested, 0.23% active; further: potency means the concentration at half of the fitted maximal effect; on the % scale 0 is the no-effect control and ±100 the full control effect; nearly all actives have a fitted effect of over 60% in size
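USP1/UAF1 complex (1 nM) preincubated 15 min at room temperature with compound, then Ub-Rho substrate (150 nM final) added. Kinetic fluorescence at 480/540 nm over 6 reads at 60 s intervals; 50 mM HEPES pH 7.8, 0.5 mM EDTA, 0.1 mg/ml BSA, 1 mM TCEP, 0.01% Tween-20.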
ATXN2 expr inh = inhibitors of ATXN2 expression; Potency, µM (doses to about 57 µM), for inactives: at the top dose activity change, negative = inhibition, hits mostly inhibitors; AID 1745845; HEK-293 ATXN2-luciferase reporter, luminescence, 24 h; 360,000 tested, 0.72% active; further: potency means the concentration at half of the fitted maximal effect; on the % scale 0 is the no-effect control and ±100 the full control effect; nearly all actives have a fitted effect of over 55% in size
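ATXN2-luciferase reporter cells (luciferase flanked by upstream and downstream ATXN2 gene portions) were treated 24 h at 37 °C with compounds at up to 57 uM. SteadyGlo luminescence gave expression; GF-AFC fluorescence gave viability.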
IL-1B inflam inh = inflammasome signaling inhibition, IL-1 beta readout | THP-1 LPS/ATP IL-1B secretion, AlphaLISA, 16 h; stronger effect = lower value | activity change, % at 57.5 µM | 360,000 tested, 4.7% active | AID 743279; in the data active means activity change below about -50%; inconclusive means mostly about -30% to -49%; further: on the % scale 0 is the no-effect control and ±100 the full control effect
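Secreted IL-1B measured by AlphaLISA bead assay after 16 h compound exposure of THP-1 cells; compounds (final up to 57.5 uM) added 1 h before LPS (250 ng/mL) and ATP (1.25 mM) stimulation; lower signal means less secretion.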
USP2a inh = inhibitors of human ubiquitin-specific protease USP2a | O75604 | USP2 core, Ub-CHOP2 coupled fluorogenic reporter, 485/531 | 330,000 tested, 0.01% active | AID 463254 | Potency, µM (highest dose often 38.3 µM), for inactives: at the highest dose activity change, negative = inhibition, hits mostly inhibitors;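 further: potency means the concentration at half of the fitted maximal effect; plate controls were DMSO wells for no effect and full inhibition by NEM control for full effect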
Target sequence (O75604 whole entry, looked up): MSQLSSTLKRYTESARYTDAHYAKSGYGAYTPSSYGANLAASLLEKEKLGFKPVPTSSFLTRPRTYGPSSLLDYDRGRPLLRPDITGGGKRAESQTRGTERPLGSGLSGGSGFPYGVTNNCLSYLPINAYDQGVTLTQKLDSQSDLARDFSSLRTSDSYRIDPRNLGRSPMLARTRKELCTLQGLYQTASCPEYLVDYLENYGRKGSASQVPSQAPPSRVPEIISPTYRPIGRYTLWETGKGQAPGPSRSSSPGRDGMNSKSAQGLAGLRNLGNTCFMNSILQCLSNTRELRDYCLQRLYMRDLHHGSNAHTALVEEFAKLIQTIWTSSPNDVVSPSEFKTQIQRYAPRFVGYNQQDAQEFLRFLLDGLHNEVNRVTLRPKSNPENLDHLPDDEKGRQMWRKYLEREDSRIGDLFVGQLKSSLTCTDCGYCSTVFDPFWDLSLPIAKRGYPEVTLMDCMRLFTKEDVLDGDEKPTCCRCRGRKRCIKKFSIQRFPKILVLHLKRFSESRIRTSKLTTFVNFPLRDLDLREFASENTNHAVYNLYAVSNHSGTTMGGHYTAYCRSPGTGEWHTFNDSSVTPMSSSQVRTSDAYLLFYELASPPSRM
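Cell-free coupled assay: 10nM USP2 core preincubated 30min RT with compound in Tris-HCl pH 8.0/CaCl2/CHAPS buffer, then 25nM Ub-CHOP2 and 25nM reporter substrate; fluorescence (Ex 485/Em 531) read after 60min RT, normalized to NEM inhibition, concentration-response curves fitted.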
An asterisk follows results filed as active; i = inactive; ? = inconclusive; · = not tested or not shown; [ ] = dose if it differs, or a comment. Shown are actives, neighbours in structure and some others; about 4.8% of the full set was active somewhere. Unless noted, the call rests on the fitted dose curve; in most records, active means well fitted curve in the direction sought with a large enough effect; inconclusive means small, poorly fitted or top-dose-only effect, or another doubt; inactive means no such curve, though single readings can be large; an effect the other way counts as inactive or inconclusive.

SMILES	S2 tox	USP1 inh	ATXN2 expr inh	IL-1B inflam inh	USP2a inh
CN(CC(=O)Nc1ccc(Cl)c(Cl)c1)C1CCCCC1	i	-23.6%	-13.8%	-10.3	1.6%
COc1ccc(C#Cc2cccc(-c3nc(C(=O)NCc4ccc(Oc5ccccc5)cc4)cc4c3[C@@H](CCO)N(S(=O)C(C)(C)C)C4)c2)cc1OC (some centres undefined)	31.6µM*	·	?	-11.2	·
Cc1ccc(/C=C2\SC(=S)N(CCCC(=O)NC3CCCC3)C2=O)cc1	i	-0.9%	12.6µM*	i	-0.4%
COc1cccc(Nc2nc(C(N)c3ccccc3)cs2)n1 (centres undefined)	i	·	-26.7%	-70.6*	·
O=C(CCNc1ccc(Cc2ccncc2)cc1)c1cccc([N+](=O)[O-])c1	i	-7.6%	-29.7%	-108.6*	6.9%
COc1ccc(OC)c(S(=O)(=O)N2CCCC(N3CCN(c4ccccc4)CC3)C2)c1 (centres undefined)	i	?	-14.1%	32.2	2.6%
O=C(CCCN1C(=O)/C(=C/c2ccccc2)SC1=S)Nc1cccc(O)c1	?	-16.7%	·	-52.3*	-7.0%
Cc1sc(C(C2C(=O)CC(C)(C)CC2=O)C2C(=O)CC(C)(C)CC2=O)cc1[N+](=O)[O-]	?	-14.1%	·	-93.6*	0.0%
CC(=O)c1ccc(NC(=O)CSc2nnc(-c3ccoc3C)n2Cc2ccccc2)cc1	i	-9.4%	-0.1%	-66.7*	1.8%
CCc1cc(C(=O)c2ccc(OC)cc2)c(NC(=O)CCC(=O)O)s1	i	-0.2%	6.8%	6.5	2.1%
C[C@@H]1CN([C@@H](C)CO)S(=O)(=O)c2ccc(Br)cc2O[C@H]1CN(C)C(=O)Nc1ccc(C(F)(F)F)cc1	·	?	?	-14.0	·
Cc1cc(CN(C)Cc2ccc(OCC(O)CN(C)Cc3ccccc3)cc2)on1 (centres undefined)	i	-8.1%	-9.4%	24.7	9.1%
CC1NC(=O)NC1CCCCC(=O)O (centres undefined)	i	6.0%	10.9%	7.4	-0.5%
Cc1cc(N)c2cc(NC(=O)/C=C/c3ccccc3Cl)ccc2n1	8.91µM*	-29.8%	·	-64.6*	?
O=C(N/N=C/c1ccccc1)c1ccc2c(c1)OCO2	i	-8.9%	-19.8%	0.0	2.4%
Cc1ccc(C(=O)N(C)c2ccc(OCC(=O)N3c4ccc(C)cc4C4CN(C)CCC43)cc2)cc1 (centres undefined)	i	-11.3%	-30.8%	-59.5*	0.7%
CCOC(=O)[C@H](C)N1[C@H](C)[C@H](c2ccccc2)Oc2ccc(Cl)cc2S1(=O)=O	i	-5.9%	2.2%	-6.2	·
OCCO	i	-14.7%	8.2%	-5.9	-0.4%
COc1ccc(C2Nc3ccccc3NC3=C2C(=O)CC(C)(C)C3)c(OC)c1OC (centres undefined)	0.282µM*	-20.0%	-23.2%	17.8	-0.1%
Cc1ccc(CSc2nnc3[nH]c(=O)cc(-c4ccccc4)n23)cc1	·	-4.0%	·	·	·
CN(CC1CCN(CCc2cccc(C(F)(F)F)c2)CC1)C(=O)c1ccc(F)cc1F	i	-16.9%	-12.4%	-50.5*	2.4%
COc1cccc(C=NNc2nnc(NN=Cc3cccc(OC)c3OC)c3ccccc23)c1OC	?	-18.9%	78.3%	-63.3*	·
COc1ccc(NCc2nc3ccccc3n2CCOc2ccccc2)cc1	i	-7.4%	70.9%	-114.3*	1.0%
NC(=O)c1nc(C(=O)N2CCN(c3ccccc3)CC2)c2ccccc2n1	i	-14.3%	12.2%	45.5	0.2%
O=C(C=Cc1ccccc1Cl)c1ccccc1	i	-11.6%	23.7%	-11.2	·
SMILES	S2 tox	USP1 inh	ATXN2 expr inh	IL-1B inflam inh	USP2a inh
O=S(=O)(c1ccc(F)cc1)N1CCC(n2c(C(F)(F)F)nc3cccnc32)CC1	i	-17.1%	-4.6%	·	·
CN(C)CCCN(C(=O)c1ccc(S(=O)(=O)N(C)C)cc1)c1nc2ccc(F)cc2s1	i	-21.4%	·	-0.5	1.6%
C1Cc2[nH]nc(-c3nn[nH]n3)c2C1	·	·	-7.1%	·	·
O=[N+]([O-])c1c(Nc2cccc(O)c2)cc(Cl)c2nonc12	10µM*	?	?	-95.8*	-0.3%
O=C(c1cnn(-c2nccc(-c3ccccc3F)n2)c1C1CC1)N1CCN(CCO)CC1	i	·	·	·	·
Nc1ccn([C@@H]2O[C@H](CO)[C@@H](O)C2(F)F)c(=O)n1	?	·	31.6µM*	·	·
O=[N+]([O-])c1cnc(Sc2ccncn2)s1	3.16µM*	-0.2%	·	-71.5*	-1.4%
Cc1ccc2oc(=O)c(-c3ccc(O)cc3)c(C)c2c1	i	-17.0%	13.2%	-13.6	-6.5%
Cc1ccc(S(=O)(=O)N2CCCC2CNC(=O)C(=O)NCc2ccc3c(c2)OCO3)cc1 (centres undefined)	i	-9.3%	·	-7.9	·
COc1ccc(Cn2c(C(=O)O)c(CNCCc3ccccc3Cl)c3ccc(C)cc32)cc1	17.8µM*	-30.4%	?	·	·
COc1cc(C2CC(=O)Oc3c(C(CCN4CCCC(C)C4)c4ccc(N(C)C)cc4)c(OC)cc(OC)c32)cc(OC)c1OC (centres undefined)	i	-33.1%	-11.8%	?	5.9%
CCCCN(C)CC(O)Cn1cc(/C=C/C(=O)c2ccc(OC)c(OC)c2)c2ccccc21 (centres undefined)	·	?	22.4µM*	·	·
COc1ccc(OC)c(NS(=O)(=O)c2ccc(NC(=O)C3COc4ccccc4O3)cc2)c1 (centres undefined)	i	?	-32.1%	-68.3*	1.6%
CCCCNC(=S)N/N=C1\C(=O)c2cccc3cccc1c23	i	-9.0%	-8.9%	-8.6	-0.6%
Cc1nc2ccc(NC(=O)c3cccs3)cc2c(=O)n1Cc1ccc(Cl)cc1	?	9.2%	14.1µM*	-92.3*	3.4%
Cc1ccc2nc(-c3cccnc3)cc(C(=O)N3CCN(c4ccc([N+](=O)[O-])cc4)CC3)c2c1	i	-18.7%	-22.7%	9.8	3.3%
COc1cc2c(=O)c(C(=O)c3ccc(F)cc3)cn(Cc3cccc(F)c3)c2cc1OC	?	-26.2%	-13.5%	·	·
O=C(O)CSc1ncnc2scc(-c3ccc(Br)cc3)c12	i	-9.2%	-11.8%	14.6	10.8%
NC(c1csc(Nc2ncccn2)n1)c1ccccc1Cl (centres undefined)	i	·	?	-1.3	·
CCCN(CC(=O)Nc1ccccc1C)C(=O)c1ccc(N2CCOCC2)c([N+](=O)[O-])c1	i	-10.7%	7.0%	-13.8	3.0%

High-throughput results: PubChem BioAssay, National Center for Advancing Translational Sciences (NCATS)
